Screening results (PubChem BioAssay)
Most compounds without a hit are left out; they make up all but 1.6% or so of the library.
KCNQ2 enhance: enhances the rat KCNQ2 potassium channel; AID 2239; CHO-K1 KCNQ2, FluxOR thallium flux fluorescence; stronger effect = higher value; 0.54% of 310,000 active; B-score at 10 µM;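 active = fluorescence ratio B-score at least 3 SD of library B-scores, with initial fluorescence B-score within 3 of them, cut at about 5.3 in these data; same plate scores as AID 2156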;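 note: B-score of peak minus minimum over baseline fluorescence ratio after K+ and Tl+ stimulus; positive B-score means potentiation of KCNQ2 with more thallium influx and brighter signal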
KCNQ2 block: inhibitors of rat KCNQ2 potassium channel; O88943; CHO-K1 KCNQ2, FluxOR thallium flux, 20 min; stronger effect = lower value; B-score at 10 µM; 1.1% of 310,000 active; AID 2156;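 active = fluorescence ratio B-score at most minus 3 library SDs, with starting brightness B-score within 2 library SDs, cut at about -5.5 in these data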
KCNQ2 inh conf: rat KCNQ2 channel inhibition, confirmatory screen; shares compounds with KCNQ2 block; KCNQ2-expressing cells, thallium flux; stronger effect = lower value; activity change, negative = inhibition, % at 10 µM; 57% of 1,000 active;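 note: 0% = vehicle wells and values are ratio percent relative to vehicle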
KCNQ1 spec: selectivity of KCNQ2 inhibitors against human KCNQ1; shares compounds with KCNQ2 block; KCNQ1-expressing cells, FluxOR thallium flux fluorescence; stronger effect = lower value; activity change, negative = inhibition, % at 10 µM; 15% of 1,000 active; AID 493026;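 active = activity change at least 3 SD of negative controls below their mean in both duplicate wells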;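 note: CHO cells stably transfected with KCNQ1 and depolarized by potassium stimulus; peak minus minimum fluorescence over baseline after thallium addition; 0% = vehicle negative control and -100% = blank without thallium stimulus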
Target sequence (P51787 whole entry, looked up): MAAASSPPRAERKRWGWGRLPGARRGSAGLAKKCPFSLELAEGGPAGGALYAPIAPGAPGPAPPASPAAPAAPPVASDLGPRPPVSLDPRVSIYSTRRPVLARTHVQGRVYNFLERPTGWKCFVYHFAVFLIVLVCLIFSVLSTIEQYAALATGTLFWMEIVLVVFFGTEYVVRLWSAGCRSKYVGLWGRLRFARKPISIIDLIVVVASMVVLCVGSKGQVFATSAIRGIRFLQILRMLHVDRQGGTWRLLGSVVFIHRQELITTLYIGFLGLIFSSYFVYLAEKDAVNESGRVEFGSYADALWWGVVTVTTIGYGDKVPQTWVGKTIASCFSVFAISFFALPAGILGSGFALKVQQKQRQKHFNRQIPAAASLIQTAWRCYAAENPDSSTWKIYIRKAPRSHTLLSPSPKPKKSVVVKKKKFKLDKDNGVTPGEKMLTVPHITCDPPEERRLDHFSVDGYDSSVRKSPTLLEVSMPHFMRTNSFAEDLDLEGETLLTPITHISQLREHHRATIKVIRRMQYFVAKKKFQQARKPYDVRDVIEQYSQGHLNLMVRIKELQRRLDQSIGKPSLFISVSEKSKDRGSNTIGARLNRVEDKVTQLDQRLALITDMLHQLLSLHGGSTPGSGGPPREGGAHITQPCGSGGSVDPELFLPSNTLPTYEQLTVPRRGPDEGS
CHO Tl ctr: KCNQ2 inhibitor counter-screen hit in parental CHO cells | shares compounds with KCNQ2 block | 14% of 1,000 active | activity change, % at 10 µM | thallium flux counter-screen; stronger effect = lower value | AID 493029;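 note: 0% = vehicle negative controls with stimulus buffer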
KCNQ2 inh confirm: confirmation of rat KCNQ2 potassium channel inhibitors; shares compounds with KCNQ2 block; KCNQ2-expressing cells, automated patch clamp current; calls only at 10 µM; 49% of 550 active
Kir21 confirm: confirmation of mouse Kir2.1 potassium channel inhibitors; Tl flux remaining, % of negative control (stronger effect = lower value), % at 10 µM; 41% of 2,300 active; Kir2.1-expressing cells, FluxOR thallium flux fluorescence; stronger effect = lower value; AID 2032; shares compounds with KCNQ2 enhance;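 active = Primary-screen hit whose thallium flux fell at least 3 control SD below untreated wells in both duplicates, with normal baseline fluorescence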;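 note: 0% = blank wells without stimulus and 100% = stimulated no-compound controls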
HEK293 ctr: counter-screen for Kir2.1 inhibitors: effect in parental HEK293 cells; shares compounds with KCNQ2 enhance; FluxOR thallium flux fluorescence; 0% = unstimulated blank wells; FluxOR signal as % of negative control (100 = no effect), % at 10 µM; 19% of 2,300 active;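 active = dye signal at least 3 control SD above or below untreated wells in both duplicates, raw fluorescence within 3, either direction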;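 note: percent is based on the flux ratio of peak minus minimum fluorescence over baseline F0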
CHO-K1 Tl ctr: counter-screen for KCNQ2 potentiators: effect in parental CHO-K1 cells. activity increase over 3SD of controls, % at 10 µM. FluxOR thallium flux fluorescence; zero = vehicle mean+3SD, 100% = vehicle-minus-blank window. shares compounds with KCNQ2 enhance. AID 2282. 43% of 1,200 active;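 active = signal rise of at least 3 SD above the untreated control mean, in both duplicate wells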;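 note: counter screen of KCNQ2 potentiator hits so any rise reflects channel-independent effects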
KCNQ1 sel pot: tests whether KCNQ2 potentiators also act on human KCNQ1; AID 2283; shares compounds with KCNQ2 enhance; CHO KCNQ1 stable, FluxOR thallium flux fluorescence; beyond 3SD, as % of vehicle-control signal; 28% of 1,200 active; activation over 3SD threshold, % at 10 µM;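 active = fluorescence ratio rise of at least 3 SD of vehicle wells above their mean, in both replicate wells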;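 note: 0% = vehicle mean plus 3 SD and 100% = vehicle minus unstimulated blank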
KCNQ2 pot conf: confirmation of rat KCNQ2 potassium channel potentiators; AID 2287; 68% of 1,200 active; shares compounds with KCNQ2 enhance; CHO-KCNQ2 cells, FluxOR thallium flux fluorescence; potentiation, less the hit threshold, % at 10 µM;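 active = fluorescence ratio rising 3 SD or more over the vehicle control mean in both replicates, plus primary screen hit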;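 note: peak minus minimum thallium fluorescence divided by baseline after K/Tl stimulus; 0% = vehicle mean plus 3 SD and 100% = vehicle minus unstimulated blank difference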
Kir2-1 sel: tests whether KCNQ2 potentiators also affect mouse Kir2.1. shares compounds with KCNQ2 enhance. HEK293 Kir2.1, FluxOR thallium flux fluorescence. activity over 3SD threshold, % at 10 µM. 2% of 1,200 active;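 active = fluorescence ratio rise of at least 3 SD above the vehicle-control mean, seen in both replicates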;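 note: 0% = vehicle mean plus 3 SD and 100% = vehicle minus no-stimulus blank window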
KCNQ2 W236L pot: KCNQ2 potentiators acting on retigabine-insensitive rat KCNQ2 W236L mutant; CHO KCNQ2-W236L, automated patch clamp current; 10% of 940 active; current increase over 3SD of negative controls (%), stronger effect = higher value, % at 25 µM; shares compounds with KCNQ2 enhance;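 active = current increase at least 3 SD of the untreated controls above them in both duplicate recordings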
Starred values were filed as active, the others as inactive; i = inactive; . = no result given; + = active, no number. Unless noted, the rule behind the calls is not given here.

SMILES	KCNQ2 enhance	KCNQ2 block	Kir21 confirm	HEK293 ctr	others
COc1ccc(/C=N/n2c(-c3ccccc3)n[nH]c2=S)cc1	.	i	.	.
Cc1cc(-c2csc3nc[nH]c(=S)c23)cc(C)c1C	15*	i	i	262%*	CHO-K1 Tl ctr=-9;KCNQ1 sel pot=-17;KCNQ2 pot conf=36*;Kir2-1 sel=-20;KCNQ2 W236L pot=i
Cc1cc(C)n(-c2nc(SCCN(C)C)c3c4c(sc3n2)CCCC4)n1	-8.9	-8.9*	i	i	KCNQ2 inh conf=-30%*;KCNQ1 spec=-31%*;CHO Tl ctr=i;KCNQ2 inh confirm=i
Cc1cc(C)c2nc(N3CCC(C(=O)NCC4CCCO4)CC3)sc2c1 (stereo not drawn)	.	i	.	.
CCc1cc(C(=O)N2CCN(C(=O)c3ccco3)CC2)sc1C	.	i	.	.
Cc1ccc(SC[C@H](C)CN2CC[C@H](NC(=O)OCc3ccccc3)CCC2=O)cc1	.	i	.	.
Cc1ccc(Cl)cc1N1CCN(C(=O)CCCn2c(=O)c3cccn3c3cccnc32)CC1	.	i	.	.
Cc1ccc(-n2nnnc2-c2ccccc2)cc1	.	i	.	.
CNC(=O)c1nnsc1S(=O)c1ccc(Cl)cc1 (stereo not drawn)	.	i	66%*	65%*
CCN(CC)S(=O)(=O)c1ccc(N2CCN(CCOc3ccc(OC)cc3)CC2)nc1	1.2	i	.	.
COc1ccc(OC)c(-c2nc(C(=O)NCC3CCCO3)cc3c2[nH]c2ccccc23)c1 (stereo not drawn)	.	i	.	.
COc1cccc(CNC(=O)CCc2nc3cc(S(=O)(=O)N4CCOCC4)ccc3n2C)c1	1.2	i	.	.
CCOC(=O)COc1ccc2ccccc2c1/C=C/[N+](=O)[O-]	.	i	.	.
N#CCOC(=O)C1CSC2(c3ccc(Br)cc3)CCC(=O)N12 (stereo not drawn)	.	i	.	.
CCOC(=O)c1cc2c(=O)n3ccccc3nc2n(CCCOC)c1=NC(=O)c1ccncc1	8.6*	i	i	i	CHO-K1 Tl ctr=-10;KCNQ1 sel pot=-13;KCNQ2 pot conf=-28;Kir2-1 sel=-34
CCn1c(=O)c(C(=O)NCCc2ccc(Cl)cc2)c(O)c2ccccc21	1.2	i	.	.
CCOC(=O)CNC(=O)Cn1cnc2c(cnn2-c2ccc(C)cc2)c1=O	0.09	i	.	.
Cc1ccc(C(=O)N/C(=C\c2ccc(-c3ccc(Br)cc3)o2)C(=O)NCCCN(C)C)cc1	-8.2	-8.2*	i	i	KCNQ2 inh conf=-31%*;KCNQ1 spec=i;CHO Tl ctr=i;KCNQ2 inh confirm=i
CC(=O)Nc1ccc(NC(=O)c2nc(S(=O)(=O)Cc3ccccc3)ncc2Cl)cc1	.	i	.	.
O=C(COC(=O)CCc1ccccc1)NC(c1ccccc1)c1ccccc1	.	i	.	.
COc1ccc(S(=O)(=O)Nc2ccc(C)cn2)cc1	0.6	i	.	.
CC(C)(C)OC(=O)N1CCC(c2cc(=O)n3[nH]cc(C(=O)Nc4ccc(F)c(Cl)c4)c3n2)CC1	2.5	i	.	.
CSC(=NC#N)N1CCN(c2ccc(Cl)cc2)CC1	.	i	.	.
OC(COc1ccc(CNCCc2ccccc2F)cc1)CN1CCCCC1 (stereo not drawn)	.	i	.	.
CSCC[C@H](NC(=O)Nc1cccc(Br)c1)C(=O)O	0.97	i	.	.
SMILES	KCNQ2 enhance	KCNQ2 block	Kir21 confirm	HEK293 ctr	others
CC(=O)c1ccc(S(=O)(=O)N2CCCc3ccccc32)cc1	.	i	.	.
CCOC(=O)c1ccc(CC(=O)c2ccc(O)cc2O)o1	.	i	.	.
CCCCCN1CC(=O)N2Cc3[nH]c4ccccc4c3C[C@H]2C1=O	.	i	.	.
O=C(/C=C/c1cc(Br)ccc1O)c1ccco1	-7.7	-7.7*	73%*	i	KCNQ2 inh conf=-36%*;KCNQ1 spec=-41%*;CHO Tl ctr=-29%*;KCNQ2 inh confirm=i
COc1ccc(-c2n(CC(=O)OC3CC(C)CCC3C(C)C)c3ccccc3[n+]2C)cc1 (stereo not drawn)	-11	-11*	i	i	KCNQ2 inh conf=-34%*;KCNQ1 spec=i;CHO Tl ctr=i;KCNQ2 inh confirm=+
CCc1ccc(-c2cn3c(n2)SCC3)cc1	.	i	.	.
O=[N+]([O-])c1ccc(C2CCCC/C2=N/OCc2ccccc2F)c([N+](=O)[O-])c1 (stereo not drawn)	-10	-10*	.	.	KCNQ2 inh conf=-36%*;KCNQ1 spec=i;CHO Tl ctr=i;KCNQ2 inh confirm=i
CCN1/C(=C/c2sc(-c3ccccc3C)c[n+]2C)Sc2ccccc21	-7	-7*	24%*	i	KCNQ2 inh conf=i;KCNQ1 spec=i;CHO Tl ctr=i
CC1C(=O)N2CCCc3cc(NC(=O)C(=O)NCCc4ccc(F)cc4)cc1c32 (stereo not drawn)	.	i	.	.
Cc1ccc(C(=O)c2no[n+]([O-])c2C(=O)c2ccc(C)cc2)cc1	-9.7	-9.7*	70%*	62%*	KCNQ2 inh conf=-28%*;KCNQ1 spec=i;CHO Tl ctr=i;KCNQ2 inh confirm=i;Kir2-1 sel=-62
CC1CCc2c(nc3ncnn3c2N2CCN(c3ccccc3)CC2)C1 (stereo not drawn)	1.3	i	.	.
Cc1nc(Nc2ccc3c(c2)OCCO3)c2oc3ccccc3c2n1	-8.1	-8.1*	.	.	KCNQ2 inh conf=-32%*;KCNQ1 spec=-28%*;CHO Tl ctr=i;KCNQ2 inh confirm=i
Cc1occc1C(=O)NNC(=S)NC(=O)COc1ccc(Cl)cc1Cl	9.5*	i	i	149%*	CHO-K1 Tl ctr=-18;KCNQ1 sel pot=93*;KCNQ2 pot conf=6.5*;Kir2-1 sel=-25;KCNQ2 W236L pot=i
c1ccc(CNCCC(Cc2ccccc2)c2ccco2)cc1 (stereo not drawn)	.	i	17%*	74%*
CC(c1ccco1)N(C(=O)CSc1ccc(Br)cc1)c1ccccn1 (stereo not drawn)	.	i	69%*	i
Cc1ccc(S(=O)(=O)N(CC(=O)Nc2ccccc2C(=O)O)c2ccccc2)cc1	.	i	.	.
Cn1c(-c2ccc3c(c2)OCO3)cnc1NCc1ccccc1	.	i	30%*	i
CCOc1ccc(C(=O)NC2CCN(C(=O)Nc3ccc(F)cc3)CC2)cc1	0.81	i	.	.
